{"source": "the supplement of paper PMC8728848", "binders": {"B1": {"name": "CPA (Cicer arietinum) (protein)", "chain": "MAFSYLNLVLVTLTTLFFLQTTKVKSQKSVSFHITNFTISRPSITLQGTAEFLPNVLLLNDIEHPVFVVGRALYSKPITLWNNKTGKVASFVTSFTFDVQDLKKTVPGHGLVFFLAPSGSEIPFSSDGGNLGVVDGKNAFNRFVGVEFDNFVNSWDPKYSHVGINVNSLISTKTVKWNRVSGELVKVSIVYDSVSTTLTVIVTYKNGQISILSQLVDLKAVLPDTVNIGFSASTTLVSPRQLHNIHSWSFTSTFET"}}, "assay_in_all_cases": "glycan array binding signal (z-score within array); higher = stronger binding", "conditions_in_all_cases": "glycan notation: IUPAC condensed, linker removed", "key": {"Fuc(a1-2)Gal(b1-3)GalNAc": {"biological_target": "Fuc(a1-2)Gal(b1-3)GalNAc", "outline": "(§1)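 The binding signal is a Z-score computed within each array. Data were drawn from 3228 arrays in the Consortium for Functional Glycomics database, restricted to those with a known protein sequence. Scores were averaged over arrays of the same protein sequence at different concentrations or buffers, and over linkers, and negative values can be taken as non-binding.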"}, "[1]": {"biological_target": "Fuc(a1-2)Gal(b1-3)GlcNAc(b1-2)Man(a1-3)[Fuc(a1-2)Gal(b1-3)GlcNAc(b1-2)Man(a1-6)]Man(b1-4)GlcNAc(b1-4)GlcNAc", "outline": "as §1"}, "[2]": {"biological_target": "Fuc(a1-2)Gal(b1-3)[Fuc(a1-4)]GlcNAc(b1-3)[Gal(b1-4)GlcNAc(b1-6)]Gal(b1-4)Glc", "outline": "as §1"}, "[3]": {"biological_target": "Fuc(a1-2)Gal(b1-4)GlcNAc(b1-2)Man(a1-3)[Fuc(a1-2)Gal(b1-4)GlcNAc(b1-2)Man(a1-6)]Man(b1-4)GlcNAc(b1-4)[Fuc(a1-6)]GlcNAc", "outline": "as §1"}, "[4]": {"biological_target": "Fuc(a1-2)Gal(b1-4)GlcNAc(b1-3)Gal(b1-4)GlcNAc(b1-2)Man(a1-3)[Fuc(a1-2)Gal(b1-4)GlcNAc(b1-3)Gal(b1-4)GlcNAc(b1-2)Man(a1-6)]Man(b1-4)GlcNAc(b1-4)GlcNAc", "outline": "as §1"}, "[5]": {"biological_target": "Fuc(a1-2)Gal(b1-4)[Fuc(a1-3)]GlcNAc(b1-3)Gal(b1-4)[Fuc(a1-3)]GlcNAc", "outline": "as §1"}, "[6]": {"biological_target": "Fuc(a1-2)[Gal(a1-3)]Gal(b1-3)GlcNAc(b1-2)Man(a1-3)[Fuc(a1-2)[Gal(a1-3)]Gal(b1-3)GlcNAc(b1-2)Man(a1-6)]Man(b1-4)GlcNAc(b1-4)[Fuc(a1-6)]GlcNAc", "outline": "as §1"}, "[7]": {"biological_target": "Fuc(a1-2)[Gal(a1-3)]Gal(b1-4)GlcNAc(b1-2)Man(a1-3)[Fuc(a1-2)[Gal(a1-3)]Gal(b1-4)GlcNAc(b1-2)Man(a1-6)]Man(b1-4)GlcNAc(b1-4)GlcNAc", "outline": "as §1"}, "[8]": {"biological_target": "Fuc(a1-2)[GalNAc(a1-3)]Gal(b1-3)GlcNAc(b1-3)GalNAc", "outline": "as §1"}, "[9]": {"biological_target": "Fuc(a1-2)[GalNAc(a1-3)]Gal(b1-4)GlcNAc(b1-2)Man(a1-3)[Fuc(a1-2)[GalNAc(a1-3)]Gal(b1-4)GlcNAc(b1-2)Man(a1-6)]Man(b1-4)GlcNAc(b1-4)[Fuc(a1-6)]GlcNAc", "outline": "as §1"}, "[10]": {"biological_target": "Fuc(a1-2)[GalNAc(a1-4)]Gal(b1-4)GlcNAc", "outline": "as §1"}, "Fuc(a1-3)GlcNAc": {"biological_target": "Fuc(a1-3)GlcNAc", "outline": "as §1"}, "Gal(a1-2)Gal": {"biological_target": "Gal(a1-2)Gal", "outline": "as §1"}, "Gal(a1-3)Gal(b1-3)GlcNAc": {"biological_target": "Gal(a1-3)Gal(b1-3)GlcNAc", "outline": "as §1"}, "[11]": {"biological_target": "Gal(a1-3)Gal(b1-3)GlcNAc(b1-2)Man", "outline": "as §1"}, "[12]": {"biological_target": "Gal(a1-3)Gal(b1-3)GlcNAc(b1-6)GalNAc", "outline": "as §1"}, "Gal(a1-3)Gal(b1-4)Glc": {"biological_target": "Gal(a1-3)Gal(b1-4)Glc", "outline": "as §1"}, "[13]": {"biological_target": "Gal(a1-3)Gal(b1-4)GlcNAc(b1-6)GalNAc", "outline": "as §1"}, "Gal(a1-3)GalNAc": {"biological_target": "Gal(a1-3)GalNAc", "outline": "as §1"}, "[14]": {"biological_target": "Gal(b1-3)GalNAc(a1-3)[Fuc(a1-2)]Gal(b1-4)Glc", "outline": "as §1"}, "[15]": {"biological_target": "Gal(b1-3)GlcNAc(b1-3)Gal(b1-4)GlcNAc(b1-3)Gal(b1-4)GlcNAc(b1-2)[Gal(b1-3)GlcNAc(b1-3)Gal(b1-4)GlcNAc(b1-3)Gal(b1-4)GlcNAc(b1-6)]Man(a1-6)[Gal(b1-3)GlcNAc(b1-3)Gal(b1-4)GlcNAc(b1-3)Gal(b1-4)GlcNAc(b1-2)Man(a1-3)]Man(b1-4)GlcNAc(b1-4)[Fuc(a1-6)]GlcNAc", "outline": "as §1"}, "[16]": {"biological_target": "Gal(b1-4)GalNAc(a1-3)[Fuc(a1-2)]Gal(b1-4)GlcNAc", "outline": "as §1"}, "[17]": {"biological_target": "Gal(b1-4)GlcNAc(b1-2)Man(a1-6)[Man(a1-3)]Man(b1-4)GlcNAc(b1-4)GlcNAc", "outline": "as §1"}, "[18]": {"biological_target": "Gal(b1-4)GlcNAc(b1-3)Gal(b1-4)GlcNAc(b1-3)Gal(b1-4)GlcNAc(b1-2)Man(a1-3)[Gal(b1-4)GlcNAc(b1-3)Gal(b1-4)GlcNAc(b1-3)Gal(b1-4)GlcNAc(b1-2)Man(a1-6)]Man(b1-4)GlcNAc(b1-4)GlcNAc", "outline": "as §1"}, "[19]": {"biological_target": "Gal(b1-4)GlcNAc(b1-3)Gal(b1-4)GlcNAc(b1-3)Gal(b1-4)GlcNAc(b1-3)Gal(b1-4)GlcNAc(b1-2)Man(a1-3)[Gal(b1-4)GlcNAc(b1-3)Gal(b1-4)GlcNAc(b1-3)Gal(b1-4)GlcNAc(b1-3)Gal(b1-4)GlcNAc(b1-2)Man(a1-6)]Man(b1-4)GlcNAc(b1-4)[Fuc(a1-6)]GlcNAc", "outline": "as §1"}, "[20]": {"biological_target": "Gal(b1-4)GlcNAc(b1-3)Gal(b1-4)GlcNAc(b1-3)Gal(b1-4)GlcNAc(b1-3)Gal(b1-4)GlcNAc(b1-3)Gal(b1-4)GlcNAc(b1-3)Gal(b1-4)GlcNAc(b1-2)Man(a1-3)[Gal(b1-4)GlcNAc(b1-3)Gal(b1-4)GlcNAc(b1-3)Gal(b1-4)GlcNAc(b1-3)Gal(b1-4)GlcNAc(b1-3)Gal(b1-4)GlcNAc(b1-3)Gal(b1-4)GlcNAc(b1-2)Man(a1-6)]Man(b1-4)GlcNAc(b1-4)GlcNAc", "outline": "as §1"}, "[21]": {"biological_target": "Gal(b1-4)GlcNAc(b1-3)Gal(b1-4)GlcNAc(b1-3)GalNAc", "outline": "as §1"}, "[22]": {"biological_target": "Gal(b1-4)GlcNAc(b1-3)GalNAc", "outline": "as §1"}, "[23]": {"biological_target": "Gal(b1-4)GlcNAc(b1-6)[Gal(b1-4)GlcNAc(b1-3)]GalNAc", "outline": "as §1"}}, "note": "This is one part of a sample in which the strongest signals are shown more often than they occur."}
{"binder": "B1", "values": [{"measurement": "glycan array binding signal (z-score)", "setting": "Fuc(a1-2)Gal(b1-3)GalNAc", "result": -0.424}, {"measurement": "glycan array binding signal (z-score)", "setting": "[1]", "result": 3.79}, {"measurement": "glycan array binding signal (z-score)", "setting": "[2]", "result": -0.072}, {"measurement": "glycan array binding signal (z-score)", "setting": "[3]", "result": 0.297}, {"measurement": "glycan array binding signal (z-score)", "setting": "[4]", "result": 0.012}, {"measurement": "glycan array binding signal (z-score)", "setting": "[5]", "result": -0.681}, {"measurement": "glycan array binding signal (z-score)", "setting": "[6]", "result": -0.184}, {"measurement": "glycan array binding signal (z-score)", "setting": "[7]", "result": 0.562}, {"measurement": "glycan array binding signal (z-score)", "setting": "[8]", "result": 3.66}, {"measurement": "glycan array binding signal (z-score)", "setting": "[9]", "result": 0.023}, {"measurement": "glycan array binding signal (z-score)", "setting": "[10]", "result": 1.3}, {"measurement": "glycan array binding signal (z-score)", "setting": "Fuc(a1-3)GlcNAc", "result": -0.573}, {"measurement": "glycan array binding signal (z-score)", "setting": "Gal(a1-2)Gal", "result": -0.045}, {"measurement": "glycan array binding signal (z-score)", "setting": "Gal(a1-3)Gal(b1-3)GlcNAc", "result": 0.134}, {"measurement": "glycan array binding signal (z-score)", "setting": "[11]", "result": -0.562}, {"measurement": "glycan array binding signal (z-score)", "setting": "[12]", "result": -0.42}, {"measurement": "glycan array binding signal (z-score)", "setting": "Gal(a1-3)Gal(b1-4)Glc", "result": 0.092}, {"measurement": "glycan array binding signal (z-score)", "setting": "[13]", "result": -0.23}, {"measurement": "glycan array binding signal (z-score)", "setting": "Gal(a1-3)GalNAc", "result": -0.121}, {"measurement": "glycan array binding signal (z-score)", "setting": "[14]", "result": -0.568}, {"measurement": "glycan array binding signal (z-score)", "setting": "[15]", "result": 3.59}, {"measurement": "glycan array binding signal (z-score)", "setting": "[16]", "result": -0.399}, {"measurement": "glycan array binding signal (z-score)", "setting": "[17]", "result": -0.041}, {"measurement": "glycan array binding signal (z-score)", "setting": "[18]", "result": 4.32}, {"measurement": "glycan array binding signal (z-score)", "setting": "[19]", "result": 0.005}, {"measurement": "glycan array binding signal (z-score)", "setting": "[20]", "result": 3.7}, {"measurement": "glycan array binding signal (z-score)", "setting": "[21]", "result": 3.36}, {"measurement": "glycan array binding signal (z-score)", "setting": "[22]", "result": -0.24}, {"measurement": "glycan array binding signal (z-score)", "setting": "[23]", "result": 3.6}]}
